Experimental data taken from PubChem BioAssay AID901 (National Center for Advancing Translational Sciences (NCATS), 2007).
In all, about 120,000 compounds went through this assay and fewer than 10 were called active. Roughly 4% stayed inconclusive and do not appear here. The call rests on the fitted dose curve; in most records, active means well fitted curve in the direction sought with a large enough effect in the signal ratio (not every such curve was filed as active); inconclusive means small, poorly fitted or top-dose-only effect, or a change in a side signal; inactive means no such curve, though single readings can be large or run the other way; the % refers to the signal ratio. Only a sample is shown.

The compounds below were run against Inositol monophosphatase 1 (Rattus norvegicus) (UniProt P97697) (assay: qHTS Assay for Identifying the Cell-Membrane Permeable IMPase Inhibitors). Conditions: CHO-M1 cells, HTRF TR-FRET ratio; series mostly up to 46.1 µM.
Excerpt: NCGC IMPase Assay Overview
Lithium has been widely used for the treatment of bipolar disorder. But lithium has a narrow therapeutic index and it can cause side effects such as thirst, weight gain, tremor, polyuria and memory problems. Although the mechanism for lithium action in treatment of bipolar disorder is still not fully understood, inhibition of inositol monophosphatase (IMPase) and the subsequent depletion of the inositol pool in living cells have been implicated as the primary therapeutic benefit of lithium therapy. Therefore, a selective IMPase inhibitor with reduced side effects might be a good drug candidate to replace lithium for the treatment of bipolar disorder. Several IMPase inhibitors have been discovered previously. However, they are not suitable for therapeutic use because of their poor cell membrane penetrability or oral bioavailability; the development of new cell-permeable IMPase inhibitors is needed.
IMPase catalyzes the hydrolysis of inositol-1-phosphate (IP1) to release free inositol. Binding of an agonist to a Gq coupled GPCR results in the activation of PLC, which hydrolyzes the PIP2 to form inositol-1,4,5-trisphosphate (IP3) and diacyl glycerol (DAG). While DAG activates protein kinase C (PKC), IP3 triggers the elevation of intracellular free Ca2+. The IP3 is very rapidly inactivated by hydrolysis to IP2, IP1 and then inositol by a series of enzymes including IMPase. Free inositols are used for synthesis of PI and thus start another inositol cycle.
To identify new cell-permeable IMPase inhibitors, we developed a cell-based IMPase assay in which the cytosolic IP1 is measured by a time-resolved fluorescence resonance energy transfer (TR-FRET) assay. In this assay, an IP1 specific antibody is used to detect the labeled IP1 tracer. When the cell lysate contains the elevated IP1 due to the inhibition of IMPase, the TR-FRET between the labeled antibody and IP1 tracer is disrupted resulting in a reduction in the total signal. Since the TR-FRET is used, this cell-based assay is a homogenous assay without cell wash and medium change that is suitable for assay miniaturization and HTS.
NCGC IMPase Assay Protocol Summary
A Chinese hamster ovary (CHO) cell line stably expressing the M1 receptor (CHO-M1) was obtained from ATCC and maintained in F-12 Kaighn's media (Invitrogen, Carlsbad, CA, 21127) supplemented with 10 % FBS, 100 units/ml penicillin, 100 ug/ml streptomycin and 250 ug/ml geneticin at 37C, 5% CO2 in a humidified atmosphere. Before the assay, aliquots of cells were frozen and stored at -135C. The assay was performed in 1536-well format. Data are reported for both the ratio of the two emission wavelengths, and also for the component 'donor' channel, Em2=620. […] AC50 values were determined from concentration-response data modeled with the standard Hill equation.
IMPase 1536-well assay protocol:
(1) Plate 4 ul/well (2000 cells) of cell suspension from frozen CHO-M1 Cells in white, tissue culture treated 1536-well plates that are cultured at 37C, 5 % CO2 for 16 to 30 hours.
(2) Add 23 nl/well of compound in DMSO solution. The final titration for each compound was between 0.6 nM and 46 uM.
(3) Add 1 ul of carbachol (50 uM in stimulation buffer containing10mM HEPES, 1mM CaCl2, 0.5 mM MgCl2, 4.2 mM KCl, 146 mM NaCl, 5.5 mM glucose, 50mM LiCl, pH 7.4.
(4) Incubation at 37C, 5 % CO2 for 30 min.
(5) Add 1 ul/well of d2-conjugated IP1 (d2-IP1) and 1 ul/well of Eu+ cryptate conjugated anti-IP1 antibody (Eu+-Ab) prepared in the cell lysis buffer, both from the IP-One kit (Cisbio, MA).
(6) Incubate at room temperature for 10 minutes.
(7) Detect the assay plate (Ex = 320, Em1 =665 and Em2 620) in a ViewLux plate reader.
inositol monophosphatase, IMPase, IMPase inhibitor, lithium, bipolar disorder, IP-One, HTRF, qHTS, NIH roadmap, NCGC
Note: In the gene ID and protein GI references for this assay, rat IMPase is referenced instead of hampster as hamster accession numbers were not available.
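Further: higher means more IMPase inhibition seen as more IP1 and lower FRET ratio.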

Sequence of Inositol monophosphatase 1 (Rattus norvegicus) (P97697 whole entry, looked up): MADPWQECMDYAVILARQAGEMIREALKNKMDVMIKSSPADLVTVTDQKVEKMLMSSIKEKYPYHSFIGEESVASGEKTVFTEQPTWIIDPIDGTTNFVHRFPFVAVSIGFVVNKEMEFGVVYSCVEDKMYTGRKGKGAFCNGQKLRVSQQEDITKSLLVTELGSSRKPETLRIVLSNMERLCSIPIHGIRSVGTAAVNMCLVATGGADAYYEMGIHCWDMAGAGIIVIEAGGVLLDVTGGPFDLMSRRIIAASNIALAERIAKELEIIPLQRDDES

outcome, inactive:
CCOc1ccc(S(=O)(=O)N(CC(=O)NCCSCc2ccc(C)cc2)c2ccccc2)cc1
Cc1ccc(C)c(N2CCN(Cc3nnc(-c4ccccc4)o3)CC2)c1
COC(=O)Cc1ccc(NC(=S)NCc2ccc(Cl)cc2)cc1
CCOc1cccc2c1N[C@@H](c1ccc(C(=O)O)cc1)[C@H]1CC=C[C@@H]21
NC(=S)N/N=C/c1coc2cc(Cl)ccc2c1=O
CCc1ccc2oc(-c3ccc(NC(=O)c4cc5ccccc5o4)cc3)nc2c1
CCOc1ccc(C2CC(=O)c3c([nH]c(C(=O)OCc4ccccc4)c3C)C2)cc1 (stereo not drawn)
Cc1ccc(C)c(NC(=O)C(OC(=O)c2ccc(C)s2)c2ccccc2)c1 (stereo not drawn)
CCOc1ccc(NC(=O)c2c(NC(=O)Cc3ccccc3)sc3c2CCC(C)C3)cc1 (stereo not drawn)
Cc1ccc(NC(=O)C(=O)NCc2ccc(/C=N/NC(=O)c3c(C)nc4cc(C)ccn34)o2)cc1
Cc1ccc(C)c(OCC(=O)Nc2sc3c(c2C#N)CCCC3)c1C
Cc1nc(SCC(=O)Nc2ccc(C(=O)O)cc2)n[nH]1
CCOC(=O)c1c(NC(=S)NC(=O)/C=C/c2cccs2)sc(C)c1C
CCCOC(=O)c1c(NC(=O)c2cc3nc(-c4ccc(OC)cc4)cc(C(F)(F)F)n3n2)sc2c1CCCC2
Cc1cccc(-c2nnc(SCC(=O)N3CCCc4ccccc43)o2)c1
CCOC(=O)/C(C#N)=C/c1ccc(N2CCN(Cc3ccccc3)CC2)cc1
CCOc1ccc(S(=O)(=O)Nc2ccc3oc4c(c3c2)CC(C)CC4)cc1 (stereo not drawn)
Cc1ccc(CSCC(N)C(=O)O)cc1 (stereo not drawn)
CCC1=Nc2cc(C(=O)NCC(C)c3ccccc3)ccc2Sc2ccc(C)cc21 (stereo not drawn)
CCOC(=O)c1ccc(NC(=O)c2ncn(-c3ccccc3)n2)cc1
COCCNC(=O)c1ccc(N2CCC3(CC2)OCCO3)c([N+](=O)[O-])c1
O=C(Nc1ccc2oc(-c3ccc(O)c(Br)c3)nc2c1)c1cc2ccccc2o1
Cc1c(NS(=O)(=O)c2ccc(NC3CCCC3)c([N+](=O)[O-])c2)c(=O)n(-c2ccccc2)n1C
O=C(CCS(=O)(=O)c1cc(Br)cc2c1N(C(=O)C1CC1)CC2)Nc1ccc(Br)cc1F
COc1ccc(OC)c(/C=C/C(=O)OCC(=O)Nc2ccc3c(c2)OCCO3)c1
COc1cccc(N=C2SC(C(=O)Nc3cccc(Cl)c3)CC(=O)N2C)c1 (stereo not drawn)
COc1ccc([N+](=O)[O-])cc1NC(=O)c1ccc(N(Cc2ccccc2C)S(C)(=O)=O)cc1
CC1=C(C(=O)Nc2ccccc2)C(c2ccc(C)cc2)n2nc(SCc3ccccc3C)nc2N1 (stereo not drawn)
FC(F)(F)c1cc(Nc2nc3ccccc3c3nncn23)ccc1Cl
CCCSc1nc2sc3c(c2c(=O)n1-c1cccc(Br)c1)CC(C)(C)OC3
COc1cccc(OCCn2c(-c3ccc(Br)cc3)nc3ccccc3c2=O)c1
CCOC(=O)c1c(N)n(-c2cccc(C)c2C)c2nc3ccccc3nc12
Cc1ccc(NC(=O)c2sc3nc(N)c(C#N)cc3c2N)cc1
Cc1ccc2nc(-c3ccc(C)c(NC(=O)Cc4ccccc4)c3)oc2c1
CN(Cc1ccccc1)C(=O)CCS(=O)(=O)c1cc(Br)cc2c1N(C(=O)C1CC1)CC2
COC(=O)c1ccc(OCC(O)CN(CCO)CC(O)Cn2ccc3ccccc32)cc1 (stereo not drawn)
COc1cccc(C(=O)NC2(C(F)(F)F)C(=O)Nc3c2c(=O)[nH]c(=O)n3-c2ccc(C)cc2)c1 (stereo not drawn)
COC(=O)c1c(NC(=O)C(C)Oc2ccc(Cl)c(C)c2)sc(C)c1C (stereo not drawn)
O=C(NCCCN1CCN(c2cccc(Cl)c2)CC1)c1nnc(Cc2ccc(F)cc2Cl)o1
CCC(=O)NCc1cc(-c2nn(C)c(=O)c3ccccc23)ccc1OC
CCCn1c(C)cc(/C=C(\C#N)C(=O)OCC(=O)Nc2cc(OC)c(OC)c(OC)c2)c1C
COc1ccc2nc(SCc3ccccc3)nc(C)c2c1
COc1ccc(-c2cc(C(F)(F)F)nc(SCC(=O)N(C)Cc3ccccc3)n2)cc1OC
O=C(COC(=O)c1cc([N+](=O)[O-])ccc1NCc1ccccc1)NC1CCCCC1
CCCn1c(=N)n(CC(O)COc2ccccc2OC)c2ccccc21 (stereo not drawn)
COc1cccc(-c2nnc(SCC(=O)N3CCC(C)CC3)o2)c1
Cc1cc(C)cc(NC(c2nnc(-c3cccc(F)c3)o2)c2ccc(F)cc2Cl)c1 (stereo not drawn)
CCn1c2ccccc2c2cc(NC(=O)COc3ccc(C)cc3C)ccc21
Cc1cccc(N2CCN(C(=O)c3ccc(Nc4nc5ccccc5n5nnnc45)cc3)CC2)c1C
O=C(Nc1ccc(Oc2ccccc2)cc1)C1CCN(S(=O)(=O)c2ccc(Cl)cc2)CC1
CCOC(=O)c1cnc2c(C)cc(Cl)cc2c1NCCc1ccc(OC)c(OC)c1
C/C(CC1CC(C)(C)OC1=O)=N/Nc1nc(-c2ccccc2)cs1 (stereo not drawn)
Cc1ccc(C)c(N2CCN(C(=O)C3CCC(CNS(=O)(=O)c4cccs4)CC3)CC2)c1 (stereo not drawn)
CCc1nc2nc(C)cc(Nc3ccc(F)c(Cl)c3)n2n1
Cn1c(=O)c2c(nc(SCC(=O)Nc3ccc(F)cc3)n2Cc2ccc(Cl)cc2)n(C)c1=O
COc1ccc(NC(=O)C2CCCN(S(=O)(=O)c3c(C)[nH]c(=O)[nH]c3=O)C2)c(OC)c1 (stereo not drawn)
OCC(CO)(CO)NCc1ccc(-c2ccccc2)cc1
CCCCCCCCC(=O)NCCOc1ccccc1
Cc1cc(NC(=O)C2CCC(CNS(=O)(=O)c3ccc(Br)s3)CC2)ccc1Br (stereo not drawn)
C[n+]1ccccc1C1CCCC/C1=N\Nc1ccc([N+](=O)[O-])cc1[N+](=O)[O-] (stereo not drawn)
CC1=C(C(=O)OCC2CCCCC2)C(c2c(F)cccc2Cl)CC(=O)N1 (stereo not drawn)
CCN(C(=O)COC(=O)c1cc(NS(=O)(=O)c2ccc(Cl)c([N+](=O)[O-])c2)ccc1O)C1CCCCC1
COC(=O)c1cc(NC(=O)CCS(=O)(=O)c2cc(Br)cc3c2N(C(=O)C2CC2)CC3)cc(C(=O)OC)c1
COc1ccccc1CN(C)C(=O)C1(c2ccc(Cl)cc2)CC1
COc1ccc(OC)c(NC(=O)C2CCN(S(=O)(=O)c3ccc(C)cc3)CC2)c1
COc1cc(/C=N/NC(=O)CCc2n[nH]c(=O)[nH]c2=O)ccc1O
CCCCSc1ncnc2c1sc1nc(N3CCOCC3)c3c(c12)CCCC3
Cc1c(Cl)c([N+](=O)[O-])nn1CCCC(=O)NC(C)c1ccccc1 (stereo not drawn)
Cc1cc(C)cc(OCC(=O)Nc2c(C(=O)c3ccccc3)oc3ccccc23)c1
CCN(Cc1ccccc1)Cc1c(O)ccc2c(=O)c(-c3ccc(Cl)cc3Cl)coc12
Cn1c(=O)c2c(ncn2CC(=O)Nc2cccc(C(F)(F)F)c2)n(C)c1=O
CSCCC(NC(=O)c1cc([N+](=O)[O-])cc([N+](=O)[O-])c1)c1nc2ccccc2[nH]1 (stereo not drawn)
CCOc1cc(NC(=S)NCCCOC)c(OCC)cc1NC(=O)c1ccco1
O=C(CN1CCc2ccccc21)NC(c1ccccc1)c1ccccc1
CCOC(=O)CC(NC(=O)C1c2ccccc2Oc2ccccc21)c1ccc(C)cc1 (stereo not drawn)
O=C(COC(=O)CSc1nnc(-c2ccc(Cl)cc2)o1)Nc1cc(Cl)cc(Cl)c1
Cc1ccc(-c2nnc(Nc3ccc(OCC(N)=O)cc3)c3ccccc23)cc1S(=O)(=O)NCC1CCCO1 (stereo not drawn)
CCOC(=O)c1ccc(-c2ccc(/C=C(\C#N)C(=O)Nc3ccc(OCC)cc3)o2)cc1
Cc1ccc(-n2c(SCC(=O)N3c4ccccc4Sc4ccccc43)nnc2-c2ccncc2)cc1
CCn1c2ccccc2c2cc(CN3CCN(Cc4cccc(Cl)c4)CC3)ccc21
O=C(Cc1ccc(Cl)cc1)Nc1ccc2nn(-c3ccc(Cl)cc3)nc2c1
CCNC(=S)N1CCC(c2nc3cc(C)c(C)cc3[nH]2)CC1
Cc1cc(Cl)ccc1OCC(=O)N(Cc1ccc(N(C)C)cc1)C1CCS(=O)(=O)C1 (stereo not drawn)
CCNS(=O)(=O)c1ccc(NC(=O)CSc2nc(-c3ccco3)cc(C(F)(F)F)n2)cc1
N#C/C(=C\c1cccc(F)c1)c1nc(-c2cc3c(ccc4ccccc43)oc2=O)cs1
Cc1ccc(N2CC(c3nnc(Cc4ccccc4Cl)o3)CC2=O)cc1 (stereo not drawn)
Cc1ccc(C(=O)Nc2nc(-c3ccccc3)ns2)cc1
Cc1ccc(-n2c3nc(=O)[nH]c(=O)c-3cc3c(Cl)cccc32)cc1
COC(=O)c1c(C)oc2ccc(N(C(=O)Oc3ccccc3)S(=O)(=O)c3ccccc3)cc12
CCC(C(=O)OCC(=O)Nc1c(Cl)cc(Cl)cc1Cl)c1ccccc1 (stereo not drawn)
CCn1c(=O)c(=O)n(CC)c2cc(N3CCCCC3)c(NC(=O)c3ccc(Cl)cc3)cc21
COc1ccc(NC(=O)Cn2c(=O)n(Cc3ccc(C(=O)NCc4ccccc4Cl)cc3)c(=O)c3ccccc32)cc1
CC1=Nc2cc(C(=O)N3CCC(C)CC3)ccc2Sc2ccc(Cl)cc21
COCCNC(=O)c1ccc2c(c1)N=C(C)c1cc(C)ccc1S2
Cc1cccc(C)c1OCC(=O)NC(Cc1c[nH]c2ccccc12)C(=O)O (stereo not drawn)
COc1ccc(-c2csc3ncnc(Oc4ccc5c(C)cc(=O)oc5c4)c23)cc1
CC(C)(C)C(=O)NC(NC(=S)Nc1ccc(S(N)(=O)=O)cc1)C(Cl)(Cl)Cl (stereo not drawn)
CCOC(=O)c1cnc2ccc(F)cc2c1Nc1ccc2c(c1)OCCO2
COc1ccc(CNC(=O)CCCn2nc(C)c([N+](=O)[O-])c2C)cc1
Cc1cc[n+](-c2[nH]c(=O)sc2/C=N/NC(=O)c2ccccc2[O-])cc1C
COc1ccc(-c2noc(CCC(=O)N(C)c3ccccc3C)n2)cc1
CCOC(=O)c1c(C)n(S(=O)(=O)c2ccc(C)cc2C)c2ccc(NS(=O)(=O)c3ccc(C)cc3C)cc12
CCC1CCCCN1C(=S)Nc1ccc(SC(F)F)cc1 (stereo not drawn)
